The values below come from PubChem BioAssay (NCATS).

Molecules are shown by their SMILES. The source made the active and inactive calls. Calls come from the whole dose curve; as a rule, active = well fitted activation curve with a large enough effect; inconclusive = small, poorly fitted or top-dose-only effect; inactive = flat fitted curve, though single readings scatter.

This experiment is described as follows: Confirmation and Secondary Assay for Modulators of Hemoglobin Beta Chain Splicing at IVS2 654 locus (AID 910).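 Note: HeLa cells stably carrying EGFP split by mutant beta-globin IVS2-654 intron; % of control where 0% means no effect.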 As to conditions: HeLa EGFP-654 splicing reporter, GFP fluorescence, 48 h; series mostly up to 46.1 µM; activation (splicing correction): at the top concentration. The source says:
NIH Chemical Genomics Center [NCGC] NIH Molecular Libraries Screening Centers Network [MLSCN] MLSCN Grant: 1 X01 MH080684-01 PI Name: Dr. Ryszard Kole NCGC Assay Overview: Modulation of Alternative Splicing as Therapy Abnormal splicing is associated with a number of diseases, including cancer and genetic diseases such as cystic fibrosis, muscular dystrophy and beta-thalassemia. Alteration of disease associated splicing patterns provides a promising target for treatment. […] Mutations in the second intron of the b-globin gene at positions 654 or 705 are clinically relevant and cause mis-splicing which results in an out of frame gene product. […] EGFP-654 HeLa Cells as screen system. HeLa cell lines were stably transfected with a construct in which the EGFP (enhanced green fluorescent protein) cDNA was interrupted by the second intron of the beta-globin gene (IVS2-654). The ISV2 intron contains mutations which cause mis-splicing of EGFP and premature termination of EGFP which results in a nonfluorescent protein product. […] Expression of the transgene was driven by the CMV promoter. We concluded that a low molecular weight compound, which restored correct splicing of intron 2 would also generate functional EGFP protein, resulting in a fluorescent signal. Thus, the HeLa cells that express the EGFP-654 construct can be used for high throughput screening of a chemical library.
NCGC Assay Protocol Summary: Confirmatory Screening. Freshly thawed HeLa EGFP-654 cells were seeded in 5 ul of optimem media (Invitrogen) containing 2 % fetal calf serum (Hyclone) and 1x penicillin/streptomycin (Invitrogen) at a concentration of 500 cells per well in 1536-well plates. Cells were incubated overnight at 37C in 5% CO2. The next day, cells were treated with DMSO, 500 nM antisense ISV2 654 PNA control oligo, or library compound and allowed to grow at 37C in 5% CO2 for 2 days. The PNA oligo blocked the mutation site in the intron and allowed proper (wild type) splicing to occur, resulting in full length EGFP expression and also allowed for optimization of the assay parameters. Plates were read in the Acumen Explorer (TTP Labtech) using 488 nm laser excitation and 500-520 nm emission PMT filter in a 1 x 8 uM capture mode. Fluorescnet objects ranging in size from 5 to 250 uM were measured and the total peak GFP intensity for each well was used for data analysis. Keywords: Thalassemia, beta-thalassemia, beta-globin, EGFP, ISV2 654, ISV2 705, SSO, PNA, antisense, splicing, MLSMR, MLSCN, NIH Roadmap, qHTS, NCGC
Take `COC(=O)CC1[C@@]2(C)C[C@@]34OC5(C)OC6(CC[C@@]7(C)C(c8ccoc8)OC(=O)C(C(C)=O)C7[C@]6(O5)C(O)[C@@]3(O)C2O)[C@]14C` (stereo not given in full): the “activation (splicing correction)” value is 2.43% [at 38.3 µM] (inactive).

Regarding `COc1cc2ccc(=O)oc2c(OC)c1OC`, the “activation (splicing correction)” value is 5.07% (inactive). Take `COC(=O)CC1C(C)(C)C(=O)C2CC3C4=CC(=O)OC(c5ccoc5)[C@]4(C)CCC3[C@@]1(C)C2=O` (stereo not given in full): the “activation (splicing correction)” value was -4.08% (inactive). For the molecule `O=C(O)/C=C/C=C/c1ccccc1`, the “activation (splicing correction)” value was 5.28% [at 38.3 µM] (inactive). For the molecule `COc1ccc(-c2c(O)c3c(OC)c4c(cc3oc2=O)OC(C)(C)CC4)cc1`, the “activation (splicing correction)” value was -1.72% [at 38.3 µM] (inactive).

`Nc1ncnc2c1nc(Br)n2C1OC(CO)C(O)C1O` (stereo not given): the “activation (splicing correction)” value was 0.98% [at 38.3 µM] (inactive). In the case of `CC(=O)OC1CCC2(C)C3=C(CCC2C1(C)C)[C@@]1(C)CCC(C(C)CCC=C(C)C)[C@@]1(C)CC3` (stereo not given in full), the “activation (splicing correction)” value was 2.59% (inactive). With `COc1cc(OC)c2c(=O)c(-c3ccccc3)coc2c1` the figure was -0.0562% [at 38.3 µM] (inactive). For the molecule `C=C1C(=O)OC2C[C@@]3(C)CCCC(C)C3=CC12` (stereo not given in full), the “activation (splicing correction)” value is -2.97% [at 38.3 µM] (inactive). With `COC1=CC(=O)C=C(OC)C1=O` the figure was 7.82% (inactive). As for `CNCC(O)c1cccc(O)c1` (stereo not given), the “activation (splicing correction)” value is 10.4% (inactive). The result for `C[C@@]12CCC(OC(=O)c3ccccc3)CC1CCc1ccccc12` (stereo not given in full) reads -0.966% [at 38.3 µM] (inactive); that for `CNC(C)C1CC[C@H](N)[C@@H](OC2C(N)C[C@H](N)[C@@H](OC3OC[C@](C)(O)C(NC)[C@H]3O)C2O)O1` (stereo not given in full), 3.34% (inactive); that for `COc1ccc2c(=O)ccoc2c1`, -0.163% [at 38.3 µM] (inactive). For the molecule `COc1c2ccoc2c(OC)c2oc(=O)ccc12`, the “activation (splicing correction)” value was -2.11% [at 38.3 µM] (inactive).

For the molecule `CNC1CCC(c2ccc(Cl)c(Cl)c2)c2ccccc21` (stereo not given), the “activation (splicing correction)” value is -7.58% (inactive). As for `C=C1C(=O)C23C(O)C1CCC2[C@]12COC3(O)C(O)C1C(C)(C)CC[C@H]2O` (stereo not given in full), the “activation (splicing correction)” value is 22.5% (inactive). As to `CC(=O)c1ccc[nH]1`, the “activation (splicing correction)” value is 2.85% [at 38.3 µM] (inactive). The result for `COc1ccc2cc1Oc1ccc(cc1)CC1c3cc(c(OC)cc3CCN1C)Oc1c(OC)c(OC)cc3c1C(C2)N(C)CC3` (stereo not given) reads -4.57% (inactive); that for `O=c1[nH]cnc2c1ncn2C1CC(O)C(CO)O1` (stereo not given), 0.685% [at 38.3 µM] (inactive); that for `CC1(C)CC[C@]2(C(=O)O)CC[C@@]3(C)C(=CCC4[C@@]5(C)CCC(O)C(C)(C)C5CC[C@@]43C)C2C1` (stereo not given in full), -3.73% (inactive).

For `COc1c2c(cc3occ(-c4ccc5c(c4)OCO5)c(=O)c13)OC(C)(C)C=C2`, the “activation (splicing correction)” value is -0.397% [at 38.3 µM] (inactive). For `CC(C)=CCc1c(O)cc2occ(-c3ccc4c(c3)OCO4)c(=O)c2c1O`, the “activation (splicing correction)” value is -7.55% (inactive).

Regarding `COc1ccc(-c2cc(=O)c3ccccc3o2)cc1OC`, the “activation (splicing correction)” value was 2.87% [at 38.3 µM] (inactive). With `COc1ccc2c3c1OC1CC(O)C=C[C@@]31CCN(C)C2` (stereo not given in full), the “activation (splicing correction)” value was 7.17% (inactive).

For the molecule `CC(CCC(=O)O)C1CCC2C3CC[C@H]4CC(O)CC[C@@]4(C)C3CC[C@@]12C` (stereo not given in full), the “activation (splicing correction)” value is -6.74% (inactive). Consider `CC1CC[C@@]23CCC4(C)[C@@]5(C)CCC6C(C)(C)C(=O)CC[C@@]6(C)C5C=C[C@@]4(OC2=O)C3C1C` (stereo not given in full), for which the “activation (splicing correction)” value is 0.921% [at 38.3 µM] (inactive).

On to `NCC1O[C@H](O[C@@H]2C(O)[C@H](O[C@H]3OC(CO)C(O)C(N)C3O)[C@@H](N)C[C@H]2N)[C@@H](N)CC1O` (stereo not given in full), for which the “activation (splicing correction)” value was 3.77% (inactive). The result for `COc1c(-c2coc3cc4c(cc3c2=O)CC(OC(C)=O)C(C)(C)O4)ccc2c1C=CC(C)(C)O2` (stereo not given) reads 1.06% [at 38.3 µM] (inactive); that for `CC(=O)OCC(=O)[C@@]1(O)CCC2C3CCC4=CC(=O)CC[C@]4(C)C3C(=O)C[C@]21C` (stereo not given in full), 0.495% (inactive); that for `O=C1OC(C(O)CO)C(O)=C1O` (stereo not given), 0.456% (inactive). The result for `CS(C)(=O)=O` reads 7.24% (inactive).

On to `CC(=O)Oc1c(-c2ccccc2)oc2c(CC=C(C)C)c3c(c(OC(C)=O)c2c1=O)C=CC(C)(C)O3`, for which the “activation (splicing correction)” value is -2.23% [at 38.3 µM] (inactive). With `COC(=O)C1C(O)CC[C@H]2CN3CCc4c([nH]c5ccccc45)C3C[C@H]12` (stereo not given in full) the figure was -1.68% [at 38.3 µM] (inactive); with `COc1ccc(/C=C/C(=O)c2cc(O)ccc2O)cc1`, 8.36% (inactive); with `Nc1nc2c(ncn2C2OC(COC(=O)c3ccccc3)C(OC(=O)c3ccccc3)C2OC(=O)c2ccccc2)c(=O)[nH]1` (stereo not given), -0.483% [at 38.3 µM] (inactive). As for `NC(N)=N/N=C\c1c(Cl)cccc1Cl`, the “activation (splicing correction)” value is -4.1% (inactive). In the case of `CC(=O)[C@]1(O)CCC2C3CC(C)C4=CC(=O)C=CC4(C)[C@@]3(F)C(O)C[C@]21C` (stereo not given in full), the “activation (splicing correction)” value was -1.29% (inactive).

With `CCC1CN2CCc3cc(OC)c(OC)cc3C2CC1CC1NCCc2cc(OC)c(OC)cc21` (stereo not given), the “activation (splicing correction)” value was -8.31% (inactive). `CN1C2CC(OC(=O)C(CO)c3ccccc3)C[C@@H]1[C@H]1OC21` (stereo not given in full): the “activation (splicing correction)” value is 3.6% (inactive).
